Data: PubChem BioAssay (Tox21)
Values without a mark were called inactive. Where a call stands in place of a potency, no number is given. Activity calls are given as the source filed them. Calls come from the whole dose curve; as a rule, active = well fitted curve in the direction sought with a large enough effect in the repeat runs; inconclusive = weak or mixed curves; inactive = flat fitted curve, though single readings scatter.

assay: qHTS assay to test for compound auto fluorescence at 590 nm (red) in HEK293 cells (AID 720679); conditions: red autofluorescence 540/590 nm; series mostly up to 91.3 µM
Outline: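 We plated HEK293 cells in 10% dialyzed FBS medium, let them adhere for 4-5 hr, then added 23 nL compound. Overnight at 37C and 5% CO2 preceded fluorescence measurement at 540/590nm.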

| SMILES | fluorescence, % of fluorescent control | Potency |
| --- | --- | --- |
| CC(C)(C)CC(C)(C)c1ccc(Nc2ccc(C(C)(C)CC(C)(C)C)cc2)cc1 | -0.94% [at 3.72 µM] | – |
| CC(C)=CCC1=C(O)c2ccccc2C(=O)C1=O | – | inactive |
| ClCCl | – | inactive |
| CCCCNS(=O)(=O)c1ccc(C)cc1 | – | inactive |
| CC(CO)Oc1ccccc1 (centres undefined) | – | inactive |
| C=C(CC)C(=O)c1ccc(OCC(=O)O)c(Cl)c1Cl | – | inactive |
| CCC(COC(=O)CCS)(COC(=O)CCS)COC(=O)CCS | – | inactive |
| O=C(O)c1cccc(C(F)(F)F)c1 | – | inactive |
| O=C(O)CCN(C1(C(=O)NO)CCCC1)S(=O)(=O)c1ccc(Oc2ccc(F)cc2)cc1 | – | inactive |
| Nc1ccc(C(=O)O)c(O)c1 | – | inactive |
| C[C@H]1NCc2cc(-c3ccc4c(=O)c(C(=O)O)cn(C5CC5)c4c3OC(F)F)ccc21 | – | inactive |
| O=C(Oc1ccccc1)Oc1ccccc1 | – | inactive |
| O=[N+]([O-])c1ccc(O)cc1C(F)(F)F | – | inactive |
| COC(=O)Nc1nc2ccc(C(=O)c3ccccc3)cc2[nH]1 | 0.41% [at 18.6 µM] | – |
| O=C(O)c1cc(=O)c2ccccc2o1 | – | inactive |
| CC1=Nc2ccccc2C1(C)C | – | inactive |
| CCCCCCCC/C=C\CCCCCCCCN | – | inactive |
| CCCCC(CC)CN1CN(CC(CC)CCCC)CC(C)(N)C1 (centres undefined) | -0.0426% [at 18.6 µM] | – |

assay: qHTS assay to test for compound auto fluorescence at 535 nm (green) in HEK293 cells (AID 720680); conditions: green autofluorescence 485/535 nm; series mostly up to 91.3 µM

| SMILES | fluorescence, % of fluorescein | Potency |
| --- | --- | --- |
| O=C(O)[C@H](O)[C@@H](O)[C@H](O[C@@H]1O[C@H](CO)[C@H](O)[C@H](O)[C@H]1O)[C@H](O)CO | -0.0275% [at 18.6 µM] | – |
| Cc1c2ccccc2c(C)c2c1ccc1ccccc12 | – | inactive |
| NC[C@H]1O[C@H](O[C@H]2[C@H](O[C@@H]3O[C@H](CO)[C@@H](O)[C@H]3O)C(O)[C@H](N)C[C@@H]2N)[C@H](N)[C@@H](O)[C@@H]1O (some centres undefined) | -0.0694% [at 18.6 µM] | – |
| O=C(O)Cc1ccccc1Nc1c(Cl)cccc1Cl | – | inactive |
| CC(C)CCCCCOC(=O)CCS | – | inactive |
| COc1cc(/C=C/c2ccccc2)oc(=O)c1 | – | inactive |
| CCO[Si](OCC)(OCC)OCC | – | inactive |
| CCCCC(CC)COC(=O)CCCCC(=O)OCc1ccccc1 (centres undefined) | – | inactive |
| NC(=S)NC(N)=S | – | inactive |
| CC(=O)c1ccc(C(C)=O)cc1 | – | inactive |
| Cc1ccc(C(=O)O)cc1 | – | inactive |
| CCC(CC)(CC(=O)Nc1cccc(/C=C/c2nc(C3CCC3)cs2)c1)C(=O)O | – | inactive |
| CCOC(=O)NNc1ccc(N(CC)CC(C)O)nn1 (centres undefined) | – | inactive |
| C=CC(=O)Nc1cc2c(Nc3ccc(F)c(Cl)c3)ncnc2cc1OCCCN1CCOCC1 | – | inactive |
| CCN(CC)c1ccc2c(-c3ccc(S(=O)(=O)O)cc3S(=O)(=O)[O-])c3ccc(=[N+](CC)CC)cc-3oc2c1 | – | inactive |
| Cc1cccc2cccnc12 | – | inactive |
| c1ccsc1 | – | inactive |
| O=S(=O)(O)c1ccc(Nc2nc(Nc3ccc(/C=C/c4ccc(Nc5nc(Nc6ccc(S(=O)(=O)O)cc6)nc(N(CCO)CCO)n5)cc4S(=O)(=O)O)c(S(=O)(=O)O)c3)nc(N(CCO)CCO)n2)cc1 | – | inactive |

| SMILES | fluorescence, % of fluorescein | Potency |
| --- | --- | --- |
| CC(C)(C)CC(C)(C)c1ccc(Nc2ccc(C(C)(C)CC(C)(C)C)cc2)cc1 | -0.0015% [at 3.72 µM] | – |
| CC(C)=CCC1=C(O)c2ccccc2C(=O)C1=O | – | inactive |
| ClCCl | – | inactive |
| CCCCNS(=O)(=O)c1ccc(C)cc1 | – | inactive |
| CC(CO)Oc1ccccc1 (centres undefined) | – | inactive |
| C=C(CC)C(=O)c1ccc(OCC(=O)O)c(Cl)c1Cl | – | inactive |
| CCC(COC(=O)CCS)(COC(=O)CCS)COC(=O)CCS | – | inactive |
| O=C(O)c1cccc(C(F)(F)F)c1 | – | inactive |
| O=C(O)CCN(C1(C(=O)NO)CCCC1)S(=O)(=O)c1ccc(Oc2ccc(F)cc2)cc1 | – | inactive |
| Nc1ccc(C(=O)O)c(O)c1 | – | inactive |
| C[C@H]1NCc2cc(-c3ccc4c(=O)c(C(=O)O)cn(C5CC5)c4c3OC(F)F)ccc21 | – | inactive |
| O=C(Oc1ccccc1)Oc1ccccc1 | – | inactive |
| O=[N+]([O-])c1ccc(O)cc1C(F)(F)F | – | inactive |
| COC(=O)Nc1nc2ccc(C(=O)c3ccccc3)cc2[nH]1 | -0.035% [at 18.6 µM] | – |
| O=C(O)c1cc(=O)c2ccccc2o1 | – | inactive |
| CC1=Nc2ccccc2C1(C)C | – | inactive |
| CCCCCCCC/C=C\CCCCCCCCN | – | inactive |
| CCCCC(CC)CN1CN(CC(CC)CCCC)CC(C)(N)C1 (centres undefined) | -0.025% [at 18.6 µM] | – |
